Assay outcomes from PubChem BioAssay.
Rows were chosen to be rich in hits. Some 2.7% of all compounds tested hit in one or more screens of this group.
12-LOX inh – ALOX12 (human) lipoxygenase inhibition; P18054; purified 12hLO, xylenol orange hydroperoxide absorbance; Potency, µM (doses to about 108 µM), inactives show top-dose activity change, negative = inhibition, actives largely listed as inhibitors; actives 1.1% (n = 580,000); further: on the % scale 0 is the no-effect control and ±100 the full control effect
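Purified human 12hLO (150 nM final) in 25 mM Hepes, 0.01% Triton X-100, pH 7.0 was preincubated 15 min at room temperature with compound. Then 40 uM arachidonic acid was added, 30 min. Hydroperoxide was read by Fe-XO absorbance ratio 573/405 nm.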
ATXN2 expr inh – reduces ATXN2 reporter expression in HEK-293 cells | AID 1745845 | actives 0.72% (n = 360,000) | HEK-293 ATXN2-luciferase reporter, luminescence, 24 h | Potency, µM (titrated, usually from 57 µM), without a hit: at the top dose activity change, negative = inhibition, most hits filed as inhibitors; further: on the % scale 0 is the no-effect control and ±100 the full control effect; nearly all actives have a fitted effect of over 55% in size
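qHTS (up to 57 uM final) was run with 24 h compound exposure of reporter cells at 37 °C. Each well was multiplexed: SteadyGlo luminescence measured ATXN2-luciferase expression after a fluorogenic Gly-Phe-AFC viability readout (25 uM final).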
HepG2 viability – counter-screen for TGF-b inhibitors: cytotoxicity in HepG2 cells; HepG2 CAGA-GFP viability, ATP luminescence, 18 h; Potency, µM (series often up to 46.1 µM), inactives show at the top dose activity change, negative = cytotoxicity, hits mostly cytotoxic; actives 0.76% (n = 410,000); AID 588856
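HepG2 CAGA-GFP cells (1000/well, DMEM with 1% FBS) received compound, then TGF-beta at 500 pg/mL final, and were incubated 18 hours at 37 degrees C. Viability was read by CellTiter-Glo luminescence. Media-only wells were set as complete cell-killing and DMSO as no toxicity.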
TGFb inhibitor – inhibitors of TGF-b signaling. HepG2 CAGA-GFP TGF-b/SMAD3 reporter, GFP fluorescence, 18 h; TGF-beta stimulated, 500 pg/mL final. Potency, µM (titrated, usually from 46.1 µM), inactives show at the highest dose activity, negative = inhibition, actives largely listed as inhibitors. actives 1.2% (n = 410,000). AID 588855; further: on the % scale 0 is the no-effect control and ±100 the full control effect; nearly all actives have a fitted effect of over 65% in size
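GFP signal (ex488/em500-530) from TGF-beta-stimulated HEPG2 CAGA-GFP cells, 500 pg/mL final, 18 h at 37 degrees C in DMEM plus 1% FBS, normalized to unstimulated and DMSO-stimulated controls.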
ATXN viability – viability counter-screen for ATXN expression inhibitors; S2 cells (HEK-293 line with an ATXN2-luciferase reporter) viability, CellTiter-Fluor protease fluorescence, 24 h; Potency, µM (doses to about 56.7 µM), hits mostly cytotoxic; actives 0.49% (n = 400,000); AID 651635; further: nearly all actives have a fitted effect of over 40% in size
* = called active by the depositor; i = inactive; u = inconclusive; x = no result shown; ! = a repeat was not active. The call rests on the fitted dose curve; in most records, active means well fitted curve in the direction sought with a large enough effect; inconclusive means small, poorly fitted or top-dose-only effect, or another doubt; inactive means no such curve, though single readings can be large; an effect the other way counts as inactive or inconclusive. Potency means the concentration at half of the fitted maximal effect.

SMILES	12-LOX inh	ATXN2 expr inh	HepG2 viability	TGFb inhibitor	ATXN viability
O=C(NCc1cccc(F)c1)c1nc(-c2ccc(Br)o2)no1	-21%	x	x	x	x
CCSc1nn(CC(=O)Nc2ccc(C(=O)OC)cc2)c(N)c1S(=O)(=O)c1ccc(C)cc1	-29%	-36%	-13%	u	u
O=C1C(=O)c2ccccc2C(O)=C1CCCCl	x	25µM*	2µM*	2.5µM*	x
COc1ccc(CN2[C@@H](CC(=O)O)c3ccc(/C=C/C(=O)O)cc3S2(=O)=O)cc1	x	x	28%	12%	x
O=C(Nc1ccncc1)C1CCCN(S(=O)(=O)c2cccc3cccnc23)C1 (centres undefined)	422%	u	-3%	-16%	u
Cc1nn(-c2nc3c(c(=O)[nH]c(=O)n3C)n2C/C=C/c2ccccc2)c(C)c1C	9%	x	x	x	x
Cc1ccccc1C(=O)OCc1nc(N)c2ccccc2n1	33%	x	x	x	x
Cc1cnc(NC(=O)CCCc2nc3ccccc3s2)s1	u	2.5µM*	-4%	u	u
Cc1ccc(S(=O)(=O)NC2CC2)cc1C(=O)Nc1cccc2c1CCCC2	-21%	x	x	x	x
CC(C)(C)NC(=O)C(c1ccc(-c2ccccc2)cc1)N(C[C@H]1CC[C@@H]([C@@H]2CC[C@H](CO)O2)O1)C(=O)c1ccc2ccccc2c1 (some centres undefined)	2%	u	-89%	u	20µM*
Oc1cccc2cc(Nc3ccccc3)cnc12	u	7.1µM*	0%	3.5µM*	u
COc1ccc(C(CNC(=O)CNC(C)(C)C)c2c[nH]c3ccccc23)cc1 (centres undefined)	6%	x	x	x	x
Cc1ccc(Nc2nc(N)nc(CSc3nc4ccccc4s3)n2)cc1	2%	u	-63%	13µM*	x
O=S(=O)(Cc1ccccc1Cl)N1CCCc2ccccc21	-3%	x	x	x	x
Cc1ccc(-n2sc3ccccc3c2=O)cc1S(=O)(=O)N1CCCCC1	0.089µM*	-24%	-52%	u	u
C=CCN1C(=O)COc2ccc(NC(=O)c3cc(=O)c4cccc(C)c4o3)cc21	-29%	x	x	x	x
O=C(Nc1cnn(Cc2ccc(F)cc2)c1)C(c1ccccc1)c1ccccc1	0%	-29%	-5%	13µM*	i
CCN1CCN(Cc2ccc(NC(=O)c3cc(NC(=O)c4cc5cccc(OC)c5o4)cc(OC)c3)cc2C(F)(F)F)CC1	-98%	8.9µM*!	18µM*!	u	16µM*
CCOc1ccc(Nc2nc(N)c(C(=O)c3ccccc3Cl)s2)cc1	3%	x	-46%	3.5µM*	x
Cc1ccccc1-c1cncnc1Nc1ccc(F)cc1	-14%	x	x	x	x
O=[N+]([O-])c1ccc(N=Nc2c(Cl)cc(O)cc2Cl)cc1	u	x	3.2µM*	1.1µM*	u
CC(C)[C@@H]1Cc2[nH]c(=S)[nH]c(=O)c2[C@H](CCc2ccccc2)O1	45µM*	-5%	x	x	i
Cn1nnnc1Sc1ncnc2scc(-c3ccc(C(F)(F)F)cc3)c12	-10%	4µM*	-112%	u	11µM*
NNC(=O)c1ccc(OCC2CC(c3ccc(Cl)cc3)=NO2)cc1 (centres undefined)	43%	-33%	13µM*	u	i
CC(C)c1ccc(NC(=O)c2cc(F)c(F)cc2Cl)cc1	-1%	x	x	x	x
COc1cccc(NC(=O)c2cc3c(=O)n4cccc(C)c4nc3n2Cc2ccccc2)c1	3%	x	x	x	x
COc1ccc(CN(C)Cc2c(O)ccc3cc(Br)ccc23)cc1OC	28µM*	2%	-11%	u	x
C=CCNC(=O)N1CCN(C(c2ccc(F)cc2)c2ccc(F)cc2)CC1	-6%	x	x	x	x
